Here are results for 13 compounds from PubChem BioAssay.

Test [1] in a line: inhibitors of TNFa-induced NFkB p65 translocation, primary screen, imaging, HUVEC, MLSMR starter and 10KST1 sets (AID 438;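 active = inhibition above 20% together with a positive visual image hit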;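 note: compound added about 3h40 before a 20 min TNFalpha stimulation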;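 for inhibition: signal is the nuclear over cytoplasmic p65 intensity ratio per well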). The conditions noted are these: HUVEC TNFa-induced p65 nuclear translocation; cell count: measured here: nuclei count (cytotoxicity indicator), at 2.08 µM; inhibition: at 2 µM, stronger effect = higher value, 0% TNFa-plus-vehicle, 100% no-TNFa wells.
The nature of test [2]: reduction of polyQ htt aggregates in cells – imaging, exon1htt(103Q)mCFP cells, high-content imaging, primary screen (AID 483;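 active = visual image review flags a hit and inhibition of aggregation exceeds 20%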;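 note: compound exposure lasted 3 days before fixation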;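 for nuclei count: percent of the per-plate median nuclei count of sample wells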). The conditions noted are these: exon1htt(103Q)mCFP cell line, aggregate imaging, at 2 µM; inhibition of aggregation: stronger effect = higher value; nuclei count: measured here: cell count, toxicity.
Test [3] in a line: endothelial E-selectin expression blockers – imaging, HUVEC, immunofluorescence, MLSMR starter and 10KST1 sets, primary screen (AID 487;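 active = visually confirmed hit in the image check and inhibition above 20%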;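 for inhibition: signal is fraction of cell area covered by stained E-selectin grains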;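 for nuclei count: 100% = median nuclei count of all wells on the same plate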). Conditions: HUVEC TNFalpha-induced E-selectin immunofluorescence imaging, at 2 µM; inhibition: stronger effect = higher value; nuclei count: measured here: cell number, toxicity.
Test [4] addresses Voltage-gated potassium channel subunit beta-2 (Rattus norvegicus) (UniProt P62483). As to the kind of experiment: inhibitors of rat Kvbeta2 reductase activity – biochemical, NADPH fluorescence, primary screen (AID 622;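 active = fluorescence slope higher than the sample average by over 3 SD, cut at about -0.22 in these data, passing the limit was not always enough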;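 note: slope of raw intensity against log time taken from 70 to 1610 s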). Conditions: recombinant KvBeta, 4-cyanobenzaldehyde reduction, at 10 µM, stronger effect = higher value.
The target is the same in test [5]. As to the kind of experiment: enhancers of rat Kvbeta2 NADPH turnover – biochemical, NADPH fluorescence, primary screen (AID 623;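 active = NADPH fluorescence slope more negative than the mean of all samples by about 3 SD, 99.7% confidence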;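 note: fluorescence intensity change per second fitted from 20 to 320 s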). The conditions noted are these: Recombinant KvBeta, NADPH fluorescence decrease slope, 10 min; at 10 µM; stronger effect = lower value.
Test [6] deals with Alpha-2C adrenergic receptor (Homo sapiens) (UniProt P18825). The test can be described thus: compounds altering alpha2C-coupled GIRK flux – cell-based, HEK293 alpha2C/GIRK1/2, thallium flux, primary screen (AID 624;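 active = fluorescence slope after compound addition differing from the mean of all screened samples at 99.7% confidence, in either direction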;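 note: slope of fluorescence ratio to pre-addition baseline per second over 15 to 24 s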). The conditions noted are these: thallium flux BTC fluorescence, at 10 µM, actives lie on both sides.
Sequence of Alpha-2C adrenergic receptor (Homo sapiens) (P18825 whole entry, looked up): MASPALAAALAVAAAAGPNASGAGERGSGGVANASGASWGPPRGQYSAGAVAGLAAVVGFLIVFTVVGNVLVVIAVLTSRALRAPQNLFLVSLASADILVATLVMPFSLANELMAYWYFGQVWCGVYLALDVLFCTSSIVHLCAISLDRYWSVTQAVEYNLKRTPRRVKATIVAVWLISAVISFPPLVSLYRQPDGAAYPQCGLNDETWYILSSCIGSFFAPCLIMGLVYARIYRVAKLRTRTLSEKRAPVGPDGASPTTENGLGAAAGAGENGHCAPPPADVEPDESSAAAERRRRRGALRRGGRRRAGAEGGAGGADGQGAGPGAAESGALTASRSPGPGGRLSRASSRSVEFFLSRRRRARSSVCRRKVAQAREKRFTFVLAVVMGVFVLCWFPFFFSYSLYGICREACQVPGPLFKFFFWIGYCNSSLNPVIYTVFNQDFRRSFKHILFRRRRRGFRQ
Test [7] in a line: blockers of RIG-like receptor reporter activation – cell-based, Sendai virus stimulus, luciferase, 10K MLSCN set, TLR/RLR signaling modifier project, primary screen (AID 602276).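 Note: firefly luciferase from ISG56 promoter only with Renilla not read in this screen; 0% = Sendai virus plus DMSO and 100% = medium plus DMSO without virus.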 Conditions: HEK293 RL24 IRF3 luciferase reporter, at 10 µM, stronger effect = higher value. (In a reporter assay the amount or activity of a reporter protein is the signal.)
Test [8] is described as follows: TLR3 IRF3 reporter activation blockers – cell-based, poly I:C stimulus, luciferase, 10K MLSCN set, primary screen (AID 602277;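 active = inhibition of the reporter signal at or above 50%; inactive = inhibition below 50%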). Conditions: HEK293-TLR3 RL24 IRF3 luciferase reporter, at 10 µM, stronger effect = higher value.

Activity calls are given as the source filed them.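 Rule for the calls, unless noted: active = inhibition at or above 50% at 10 µM; inactive = inhibition below 50%.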

As usually defined, the inhibition is the relative decrease from the control value, in per cent.

Sequence of Voltage-gated potassium channel subunit beta-2 (Rattus norvegicus) (P62483 whole entry, looked up): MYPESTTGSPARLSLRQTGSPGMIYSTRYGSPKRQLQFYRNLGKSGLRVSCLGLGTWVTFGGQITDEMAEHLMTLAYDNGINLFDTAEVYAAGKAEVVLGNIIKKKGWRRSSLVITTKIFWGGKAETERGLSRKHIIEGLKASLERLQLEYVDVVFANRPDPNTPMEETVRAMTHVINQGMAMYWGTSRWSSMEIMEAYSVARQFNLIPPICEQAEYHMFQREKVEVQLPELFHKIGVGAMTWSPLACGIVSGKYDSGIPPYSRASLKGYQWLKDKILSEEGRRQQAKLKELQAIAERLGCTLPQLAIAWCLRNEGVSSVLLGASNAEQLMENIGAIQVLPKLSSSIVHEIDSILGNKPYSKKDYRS

In the case of `COCCn1c(C)cc(C(=O)COC(=O)CCN2C(=O)c3ccccc3C2=O)c1C`, the cell count in test [1] was determined as 287. Also, the inhibition was 3.2% (inactive) in test [1], -6.1% (inactive) in test [3], 3.96% (inactive) in test [7] and 4.05% (inactive) in test [8]. Further, the inhibition of aggregation in test [2] was 17.1% (inactive). In addition, the nuclei count in test [2] amounted to 96.8%; in test [3] it was 97.3%. Further, the fluorescence slope in test [4] is -0.528 (inactive). In addition, the NADPH fluorescence slope in test [5] is 6.5e-06 (inactive). The slope in test [6] was 0.00506 (inactive).
With `COC(=O)c1ccccc1OCC(=O)NC1CCCCC1`, the cell count in test [1] came out at 400. Besides, the inhibition in test [1] is 2.8% (inactive); in test [3], -140% (inactive); in test [7], -18.9% (inactive); in test [8] it was -61.5% (inactive). Also, the inhibition of aggregation in test [2] is -13.9% (inactive). For the same compound, the nuclei count in test [2] came to 110%; in test [3], 112%. The fluorescence slope in test [4] is -0.511 (inactive). The NADPH fluorescence slope in test [5] was -1.1e-05 (inactive). Besides, the slope in test [6] was 0.00395 (inactive).
Consider `Cc1ccc(C2=N/C(=C/N3CCOCC3)C(=O)O2)cc1`, for which, in test [1], the cell count worked out at 302. The inhibition was 3.3% (inactive) in test [1], 8.3% (inactive) in test [3], -49.1% (inactive) in test [7] and -197% (inactive) in test [8]. The inhibition of aggregation in test [2] is 14% (inactive). Also, the nuclei count in test [2] is 96.4%; in test [3] it was 98.9%. The fluorescence slope in test [4] is -0.512 (inactive). For the same compound, the NADPH fluorescence slope in test [5] is -2.4e-05 (inactive). The slope in test [6] was 0.00711 (inactive).
As for `COc1cccc(NC(=O)N(Cc2ccco2)C(C)c2cccs2)c1` (stereo not drawn), the cell count in test [1] is 734. Further, the inhibition in test [1] is -12.7% (inactive); in test [3] it was -52.3% (inactive); in test [7], 11% (inactive); in test [8], 15.1% (inactive). For the same compound, in test [2], the inhibition of aggregation is -16.2% (inactive). Besides, the figures for the nuclei count in test [2] and in test [3] were 103% and 114%, respectively. For the same compound, the fluorescence slope in test [4] was -0.469 (inactive). In addition, the NADPH fluorescence slope in test [5] was 2.7e-05 (inactive). Besides, the slope in test [6] is 0.00569 (inactive).
Consider `Cc1ccc(S(=O)(=O)N2CCN(S(=O)(=O)N(C)C)CC2)cc1`, for which, in test [1], the cell count is 362. Further, the inhibition in test [1] was 4.3% (inactive); in test [3], 8.9% (inactive); in test [7], 12.1% (inactive); in test [8] it was 15.4% (inactive). Further, the inhibition of aggregation in test [2] is -29.3% (inactive). Moreover, the nuclei count in test [2] worked out at 101%; in test [3], 111%. The fluorescence slope in test [4] is -0.518 (inactive). Further, the NADPH fluorescence slope in test [5] was -1.8e-06 (inactive). In addition, the slope in test [6] was 0.00563 (inactive).
For the compound `C(=C\c1ccccc1)/CN1CCN(Cc2ccc3c(c2)OCCO3)CC1`, in test [1], the cell count is 435. Moreover, the inhibition is 0.5% (inactive) in test [1], -26.4% (inactive) in test [3], 14% (inactive) in test [7] and 19.9% (inactive) in test [8]. The inhibition of aggregation in test [2] is 2% (inactive). Also, the nuclei count is 104% in test [2] and 120% in test [3]. Also, the fluorescence slope in test [4] was -0.442 (inactive). In addition, in test [5], the NADPH fluorescence slope is 2e-05 (inactive). In addition, the slope in test [6] was 0.00636 (inactive).
Take `O=C(CN(C(=O)CCC(=O)Nc1nccs1)c1ccccc1F)NCC1CCCO1` (stereo not drawn): in test [1], the cell count was 343. The inhibition was -0.8% (inactive) in test [1], -19.4% (inactive) in test [3], 8.97% (inactive) in test [7] and 15.4% (inactive) in test [8]. The inhibition of aggregation in test [2] is 6% (inactive). In addition, the figures for the nuclei count in test [2] and in test [3] were 87.3% and 124%, respectively. Moreover, the fluorescence slope in test [4] is -0.609 (inactive). Also, the NADPH fluorescence slope in test [5] is -1.3e-06 (inactive). For the same compound, in test [6], the slope was 0.00439 (inactive).
In the case of `O=C(CSc1nccn1-c1cccc(Cl)c1)NC1CCCC1`, the cell count in test [1] worked out at 256. The inhibition is -9.5% (inactive) in test [1], 39.3% (inactive) in test [3], 14.4% (inactive) in test [7] and 29.2% (inactive) in test [8]. In test [2], the inhibition of aggregation is -1.4% (inactive). For the same compound, the values for the nuclei count in test [2] and in test [3] were 95.8% and 95.5%, respectively. In addition, in test [4], the fluorescence slope was -0.618 (inactive). Also, the NADPH fluorescence slope in test [5] is 3e-05 (inactive). Besides, the slope in test [6] is 0.00565 (inactive).
In the case of `Cc1cc(=O)n2nc(-c3ccccc3)sc2n1`, the cell count in test [1] amounted to 563. For the same compound, the inhibition is -1.1% (inactive) in test [1], -70.5% (inactive) in test [3], -17.6% (inactive) in test [7] and -64.6% (inactive) in test [8]. In addition, the inhibition of aggregation in test [2] was -4.1% (inactive). Moreover, the nuclei count in test [2] is 106%; in test [3], 108%. Also, the fluorescence slope in test [4] was -0.421 (inactive). Also, the NADPH fluorescence slope in test [5] is -9.5e-06 (inactive). The slope in test [6] was 0.00585 (inactive).
As to `CCOc1cc(S(=O)(=O)Nc2ccccn2)ccc1F`, the cell count in test [1] worked out at 382. Moreover, the inhibition in test [1] is 4.8% (inactive); in test [3] it was 29.7% (inactive); in test [7] it was 5.64% (inactive); in test [8], -11.5% (inactive). Moreover, the inhibition of aggregation in test [2] is 0.1% (inactive). Also, the nuclei count in test [2] came to 107%; in test [3], 99.7%. Moreover, in test [4], the fluorescence slope was -0.62 (inactive). The NADPH fluorescence slope in test [5] was 4.6e-06 (inactive). For the same compound, in test [6], the slope was 0.0046 (inactive).
As for `O=C(CCN1C(=O)C2C3C=CC(C3)C2C1=O)NC1CCCc2ccccc21` (stereo not drawn), in test [1], the cell count was 411. Moreover, the inhibition in test [1] is 7.3% (inactive); in test [3], -138% (inactive); in test [7], 10.7% (inactive); in test [8], 30.7% (inactive). In addition, the inhibition of aggregation in test [2] was 4.3% (inactive). Moreover, the nuclei count in test [2] and in test [3] was 104% each time. Moreover, the fluorescence slope in test [4] was -0.441 (inactive). Besides, the NADPH fluorescence slope in test [5] was -1.7e-05 (inactive). Further, in test [6], the slope was 0.00567 (inactive).
For the compound `COC(=O)C(O)(CC(=O)c1ccc(OC)cc1)C(F)(F)F` (stereo not drawn), the cell count in test [1] worked out at 778. Besides, the inhibition is -12.8% (inactive) in test [1], 36% (inactive) in test [3], 9.29% (inactive) in test [7] and 9.82% (inactive) in test [8]. In addition, the inhibition of aggregation in test [2] was 4.5% (inactive). Further, the results for the nuclei count in test [2] and in test [3] were 100% and 99.4%, respectively. In addition, the fluorescence slope in test [4] was -0.507 (inactive). The NADPH fluorescence slope in test [5] was -1.8e-05 (inactive). The slope in test [6] was 0.0048 (inactive).
Regarding `COC(=O)c1c(O)ccc(Oc2ccccc2)c1C(=O)OC`, the cell count in test [1] is 667. The inhibition is -5.3% (inactive) in test [1], -17.9% (inactive) in test [3], 15.3% (inactive) in test [7] and 21.8% (inactive) in test [8]. Besides, in test [2], the inhibition of aggregation was 28.9% (inactive). For the same compound, the nuclei count in test [2] was 71.8%; in test [3], 107%. Further, the fluorescence slope in test [4] was -0.257 (inactive). Further, the NADPH fluorescence slope in test [5] was -2.9e-06 (inactive). Moreover, in test [6], the slope is 0.0066 (inactive).
